# From PubChem BioAssay
# PvdQ acylase = P. aeruginosa PvdQ acylase inhibition; purified PvdQ acylase, fluorescence plate reader; inhibition, % at 10 µM; 340,000 tested, 0.063% active; in the data active = inhibition above about 30%, passing the limit was not always enough;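 also: 0% = vehicle neutral wells and 100% = reference inhibitor wells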
# PglD DTNB = PglD (C. jejuni) enzyme inhibition; purified PglD enzyme, DTNB colorimetric CoA detection; inhibition, % at 12.5 µM; 360,000 tested, 0.098% active; in the data active = inhibition above about 16%, passing the limit was not always enough
# CDK5 p35 inh = CDK5/p35 (human) kinase inhibition; Q00535+Q15078; Recombinant CDK5/p35, ADP-Glo luminescence, 60 min; inhibition, % at 10 µM; 330,000 tested, 0.01% active;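 active = highest replicate inhibition of at least 50% and at least 75% of replicates reaching 50%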;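 also: plate controls were DMSO neutral control for no effect and GW8510 at 10 µM for full effect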
# Target sequence (Q00535 whole entry, looked up): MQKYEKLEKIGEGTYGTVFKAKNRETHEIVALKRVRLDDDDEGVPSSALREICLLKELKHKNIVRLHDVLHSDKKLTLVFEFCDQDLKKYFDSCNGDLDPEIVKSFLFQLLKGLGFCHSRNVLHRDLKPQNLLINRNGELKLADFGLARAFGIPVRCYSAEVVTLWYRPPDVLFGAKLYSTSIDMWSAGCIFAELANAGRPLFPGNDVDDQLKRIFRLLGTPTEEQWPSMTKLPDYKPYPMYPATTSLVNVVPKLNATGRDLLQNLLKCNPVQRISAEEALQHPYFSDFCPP
# Target sequence (Q15078 whole entry, looked up): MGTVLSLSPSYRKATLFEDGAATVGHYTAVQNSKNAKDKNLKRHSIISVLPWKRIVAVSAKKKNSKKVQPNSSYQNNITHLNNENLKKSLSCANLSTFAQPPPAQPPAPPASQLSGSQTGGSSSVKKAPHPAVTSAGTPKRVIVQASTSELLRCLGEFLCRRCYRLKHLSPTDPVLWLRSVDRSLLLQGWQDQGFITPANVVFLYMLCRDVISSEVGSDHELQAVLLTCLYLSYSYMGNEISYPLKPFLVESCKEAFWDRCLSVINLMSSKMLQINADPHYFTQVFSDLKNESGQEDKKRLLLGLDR
# FGF22 binding = binders of recombinant human FGF22 by thermal shift. SYPRO orange fluorescence; percent of sucrose octasulfate shift, DMSO zero. 340,000 tested, 1.5% active. activity (Tm shift, normalised), % at 9.99 µM. Q9HCT0. AID 651658;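 active = mean Tm shift, scaled 0 neutral to 100 positive control, at about 1.3% or above, every replicate too, limit read from the data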
# dFosB act = activators of mouse delta FosB homodimer. P13346. purified delta FosB, TAMRA-CDK5 oligo fluorescence polarization; percent of positive-control signal above neutral wells. activation, % at 25 µM. 340,000 tested, 0.99% active. AID 493131;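 active = mean activation above about 17%, with every replicate also reaching it, limit read from the data, passing the limit was not always enough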
# SIRT5 inh = sirtuin-5 (human) deacylase inhibition; Q9NXA8; Purified SirT5, succinyl-peptide AMC, trypsin-coupled fluorescence; inhibition, % at 15 µM; 330,000 tested, 1.1% active; in the data active = inhibition above about 15%
# * = called active by the depositor; / = not tested or not shown. Most compounds without a hit are left out; they make up all but 2.8% or so of the library.
SMILES,PvdQ acylase,PglD DTNB,CDK5 p35 inh,FGF22 binding,dFosB act,SIRT5 inh
CC1=CC(C)(C)NC(=S)N1c1cccc2cc(S(=O)(=O)O)ccc12,1.9,/,0.3,0.0,-9.0,19.7*
CSc1ccccc1NC(=O)c1cc(-c2ccc3c(c2)OCO3)on1,-5.4,-2.4,-2.4,0.1,7.7,-1.0
C[C@@H]1CN([C@@H](C)CO)C(=O)c2cc(NS(=O)(=O)c3ccccc3)ccc2O[C@H]1CN(C)C(=O)NC1CCCCC1,/,-0.9,/,-0.3,/,1.8
COc1ccc2c3c([nH]c2c1)[C@H](CO)N(Cc1ccc2c(c1)OCO2)CC31CCN(C(=O)Nc2c(C)noc2C)CC1,/,/,/,/,/,1.8
CCN(CC)C(=O)C1CCCN(Cc2ccc3ccccc3c2)C1 (configuration not stated),-6.9,7.7,-1.3,-0.1,-1.3,46.5*
C#CCn1c(-c2cccs2)nc2ccccc21,8.7,/,2.9,43.1*,-0.4,-15.4
COc1ccc(CCN=C(C)C2=C(O)C(c3ccccc3)OC2=O)cc1OC (configuration not stated),-10.4,/,-0.4,42.9*,-6.4,0.5
C[C@@H]1CCCCO[C@H](CN(C)C(=O)Nc2ccc(C(F)(F)F)cc2)[C@H](C)CN([C@@H](C)CO)C(=O)c2cc(NC(=O)c3ccncc3)ccc2O1,/,2.2,/,/,/,5.5
Cc1ccc(S(=O)(=O)N[C@@H]2CC[C@@H](CC(=O)N3CCN(c4ccccc4)CC3)O[C@@H]2CO)cc1,/,-0.1,/,0.2,/,23.9*
O=C(C[C@H]1CC[C@@H]2[C@H](COC[C@H](O)CN2Cc2ccc(Oc3ccccc3)cc2)O1)N1CCc2ccccc2C1,/,0.5,/,0.0,/,18.3*
C[C@@H]1CN([C@H](C)CO)S(=O)(=O)c2ccc(-c3cccc(F)c3)cc2O[C@@H]1CN(C)S(C)(=O)=O,/,-2.2,/,-0.2,/,7.4
COCC(C)n1c(SCC(=O)NC(=O)NCc2ccccc2)nc2ccccc2c1=O (configuration not stated),-24.1,8.4,-5.0,44.4*,-11.9,/
CC1=C(C(=O)N(C)C)CC(CC(=O)NCc2ccco2)C(=O)N1Cc1ccccc1 (configuration not stated),/,0.1,/,-0.4,/,16.0*
C[C@H](CO)N1C[C@H](C)[C@H](CN(C)C(=O)Nc2ccc(F)cc2)Oc2ccc(N(C)C)cc2C1=O,/,0.2,/,-0.2,/,/
COc1ccccc1C1=NC(c2ccc(C)cc2)N=C1C (configuration not stated),-3.7,/,0.5,43.7*,-9.0,-5.5
c1ccc2c(c1)-c1nc3ccccc3cc1C2N1CCCCC1 (configuration not stated),/,2.5,/,-0.3,/,0.5
Cc1cccc(NC(=O)[C@H](Cc2c[nH]c3ccccc23)NC(=O)[C@@H]2Cc3ccccc3CN2)c1,-11.1,0.7,-0.8,-0.1,22.2*,/
C[C@@H]1CN([C@H](C)CO)C(=O)Cc2cc(NS(=O)(=O)c3cn(C)cn3)ccc2O[C@H]1CN(C)S(C)(=O)=O,/,-2.4,/,0.2,/,0.4
COc1ccc(/C=C2\SC(=S)N(CCC(=O)Nc3ccc(O)cc3)C2=O)cc1,-6.8,0.9,0.5,-0.1,34.3*,-2.1
Cc1ccc(C)c(NC(=O)COc2coc(CN3CCc4ccccc4C3)cc2=O)c1,-8.4,0.9,1.1,-0.4,-0.3,-2.9
CC(CC(=O)O)CC(=O)Nc1cccc([N+](=O)[O-])c1 (configuration not stated),-5.1,/,-4.0,43.1*,5.2,-0.7
O=C(Nc1nccc(-c2cccs2)n1)c1cccs1,-11.2,/,1.3,/,-6.3,/
O=C(C[C@@H]1CC[C@H]2[C@@H](COC[C@H](O)CN2C(=O)Nc2cccc(F)c2)O1)NCc1ccccc1F,/,18.6*,/,0.0,/,1.3
Cc1ccc2[nH]c(=O)cc(C(=O)OC(C)C)c2c1,-13.7,/,1.6,43.4*,-11.0,5.2
O=C(O)c1ccc(Nc2nc(-c3ccccc3)nc3ccccc23)cc1,-7.0,3.7,-6.4,-0.1,-39.4,39.2*
SMILES,PvdQ acylase,PglD DTNB,CDK5 p35 inh,FGF22 binding,dFosB act,SIRT5 inh
COc1cccc(-c2noc(C3CCCN(C(=O)CC(C)(C)C)C3)n2)c1 (configuration not stated),-6.0,/,0.7,0.1,-4.5,-6.9
COc1cc(OC)cc(N(C(=O)c2ccco2)C(C(=O)NC2CCCC2)c2ccc(N3CCOCC3)cc2)c1 (configuration not stated),-5.9,-0.3,-2.8,-0.2,0.7,-0.2
CC(C)(c1ccc(O)c([N+](=O)[O-])c1)c1ccc(O)c([N+](=O)[O-])c1,-6.3,-1.9,1.2,0.0,-7.6,-1.6
Oc1ccc(Nc2nc(-c3ccccc3O)nc3ccccc23)cc1,-8.8,-1.8,2.4,1.0,10.7,-0.6
N#Cc1ccc(-c2ccc([C@@H]3[C@H](CO)N4CCCCN(S(=O)(=O)c5ccccc5)C[C@@H]34)cc2)cc1,/,1.8,/,0.3,/,-1.7
CC(C)(SC(=S)N1CCCCCC1)C(=O)O,-9.0,/,-3.2,0.3,-3.4,-6.9
CO[C@H]1CN(C)C(=O)c2cc(NC(=O)NC3CCCCC3)ccc2OC[C@H](C)N(CCc2ccccc2)C[C@H]1C,/,0.8,/,-0.5,/,1.8
CC(=O)c1cc(-c2ccc(F)cc2)n(CCC(=O)NC(C)(C)C)c1C,-1.4,/,-0.3,0.1,0.3,20.0*
CS(=O)(=O)Nc1ccc2c(c1)[C@H]1C[C@@H](CC(=O)NCCN3CCCCC3)O[C@@H](CO)[C@H]1O2,/,1.4,/,0.1,/,1.4
O=c1[nH]c(-c2ccc3c(c2)OCO3)nc2c1sc(=S)n2-c1ccccc1,-13.7,/,-2.3,0.4,-6.1,-11.8
C[C@@H]1CN([C@@H](C)CO)C(=O)c2cc(NS(=O)(=O)c3cccs3)ccc2O[C@@H](C)CCCCO[C@H]1CN(C)C(=O)c1ccccc1,/,1.2,/,-0.4,/,-0.6
Cc1ccc(S(=O)(=O)c2nc(Cc3ccccc3)oc2N2CCOCC2)cc1,-4.9,0.0,-1.4,0.0,-6.2,18.3*
COc1ccccc1C1CC(=O)Oc2cc(C)c(Br)c(C)c21 (configuration not stated),12.8,-3.4,1.8,-0.1,-3.2,34.8*
CCSc1nnc(-c2ccccc2NC(C)=O)c(=O)[nH]1,-11.2,/,-2.1,/,4.0,/
CCOC(=O)c1ccc(S(=O)(=O)N2CCN(C(=O)c3ccccn3)CC2)cc1,-9.2,2.4,-1.2,0.2,-0.3,0.6
O=c1c(Oc2ccccc2F)coc2cc(OCc3cnn(-c4ccccc4)c3)ccc12,4.0,/,0.4,43.2*,-6.8,-1.5
Cc1noc(C)c1C(=O)N(C)C[C@@H]1OCc2ccccc2-c2c(n(C)c3ccccc23)C(=O)N([C@H](C)CO)C[C@H]1C,/,-1.3,/,-0.1,/,16.9*
O=C(Cc1ccccc1F)Nc1cccc(S(=O)(=O)N2CCOCC2)c1,12.3,/,1.5,-0.3,-0.5,17.1*
COc1ccc(NC(=O)N(C)C[C@@H]2Oc3ccc(NC(=O)CCCCCC(=O)Nc4ccccc4N)cc3CC(=O)N([C@@H](C)CO)C[C@@H]2C)cc1,/,-2.8,/,-0.2,/,/
CC(C)Cc1nc(N2CCN(C(=O)c3ccccc3)CC2)c(C#N)c2c1CCC2,-7.7,1.7,-0.3,/,-9.7,/
